From PubChem BioAssay AID1159580 (chemical genetic matrix, 2015)
Hit rate of the full screen: of about 5,500 compounds, about 2,000 (36%) were called active. Inconclusive results (about 18%) are left out. No stated cut-off is given here; in the data, active means normalized growth mostly below about 0.91 (no sharp cut-off); inconclusive means no clear call, values can overlap the other calls; inactive means mostly above about 0.92. The list shows a part of the results.

Assay: chemical genetic growth profiling, strain panel (AID 1159580);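 further: tested at 20 µM; growth read once vehicle control cultures reached saturation at 30 °C; 1 = growth at the plate median or of vehicle wells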
Conditions: S. cerevisiae deletion strains, growth OD
[1] = locus YAL040C, strain CLN3, stronger effect = lower value
[2] = locus YDR363W, strain ESC2, stronger effect = lower value
[3] = locus YER002W, strain NOP16, stronger effect = lower value
[4] = locus YNL175C, strain NOP13, stronger effect = lower value
[5] = locus YNL197C, strain WHI3, stronger effect = lower value
[6] = locus YNL224C, strain SQS1, stronger effect = lower value
[7] = locus YOR083W, strain WHI5 (second series), stronger effect = lower value

CC(C)(C)[C@]1(O)CCN2C[C@H]3c4ccccc4CCc4cccc(c43)[C@@H]2C1
normalized growth [1]: 0.999 (inactive) | normalized growth [2]: 0.994 (inactive) | normalized growth [3]: 0.993 (inactive) | normalized growth (locus YMR263W, strain SAP30, stronger effect = lower value): 1 (inactive) | normalized growth (locus YNL128W, strain TEP1, stronger effect = lower value): 1.01 (inactive) | normalized growth [4]: 1.03 (inactive) | normalized growth [5]: 1.02 (inactive) | normalized growth [6]: 1.02 (inactive) | normalized growth (locus YNL322C, strain KRE1, stronger effect = lower value): 1.01 (inactive) | normalized growth [7]: 1.05 (inactive)

OC[C@@H](O)[C@H](O)[C@@H](O)[C@H](O)CO
normalized growth (locus YHR030C, strain SLT2, stronger effect = lower value): 0.974 (inactive) | normalized growth (locus YHR079C, strain IRE1, stronger effect = lower value): 0.995 (inactive) | normalized growth (locus YJL095W, strain BCK1, stronger effect = lower value): 1 (inactive) | normalized growth (locus YJR066W, strain TOR1, stronger effect = lower value): 0.936 (inactive) | normalized growth (locus YLR113W, strain HOG1, stronger effect = lower value): 0.959 (inactive) | normalized growth (locus YNL183C, strain NPR1, stronger effect = lower value): 0.941 (inactive) | normalized growth (locus YOR231W, strain MKK1, stronger effect = lower value): 0.991 (inactive) | normalized growth (locus YPL256C, strain CLN2, stronger effect = lower value): 0.964 (inactive)

C[C@]12CC[C@@H](O)CC1CC[C@@H]1[C@@H]2CC[C@]2(C)C(=O)CC[C@@H]12 (some centres undefined)
normalized growth (locus YAL013W, strain DEP1, stronger effect = lower value): 0.895 (active) | normalized growth [1]: 0.989 (inactive) | normalized growth (locus YCL061C, strain MRC1 (second series), stronger effect = lower value): 1 (inactive) | normalized growth [2]: 0.938 (inactive) | normalized growth [3]: 1.02 (inactive) | normalized growth (locus YGR078C, strain PAC10, stronger effect = lower value): 0.973 (inactive) | normalized growth [4]: 1.01 (inactive) | normalized growth [5]: 0.993 (inactive) | normalized growth [6]: 0.997 (inactive) | normalized growth [7]: 0.885 (inactive) | normalized growth (locus YPL241C, strain CIN2, stronger effect = lower value): 1.04 (inactive)
